# Source: PubChem BioAssay (EPA / NIEHS)
# Several values for one entry are separate records, joined by “and”; a condition that tells them apart may be missing. Identical values can stand only once. Inconclusive results are not listed. Activity calls are given as the source filed them. The calls were made as follows: active = hit-call score of the fitted dose curve at least 0.9, where 1 is the maximum; inconclusive = response in the unintended direction; inactive = score below 0.9.
# How the values were obtained:
# [1] = target: human Peripheral-type Benzodiazepine Receptor (PBR), TSPO (gene 706) (UniProt P30536); experiment: NVS_MP_hPBR: NovaScreen (NVS) Membrane Protein Assay for human Peripheral-type Benzodiazepine Receptor (PBR) (AID 2283331);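 also: hits reduce radioligand binding relative to DMSO baseline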
# In short: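 Radioligand displacement on human colonic cell membranes, 1 h incubation; bound radioactivity by filtration and scintillation counting. Primary screen in duplicate at 25 uM single concentration, actives followed up in concentration series; loss of binding versus DMSO.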
# [2] = target: rat Neonicotinoid receptor (NNR), Chrna7 (gene 25302) (UniProt Q05941); experiment: NVS_LGIC_rNNR_BungSens: NovaScreen (NVS) Ligand-Gated Ion Channel Assay for rat Neonicotinoid receptor (NNR) (AID 2283315)
# In short: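 Radioligand displacement binding on rat cortical membranes, 2.5 h incubation, filtration and scintillation counting. Loss of specific binding fitted relative to DMSO.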
# [3] = target: Small conductance calcium-activated potassium channel protein 1 (Rattus norvegicus) (UniProt P70606); experiment: NVS_IC_rKCaCh: NovaScreen (NVS) Ion Channel Assay for rat Potassium Channel, Ca2+ Act., VI (KCaCh) (AID 2283336)
# In short: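 Radioligand binding to rat forebrain membranes, cell-free, read 1 hour after dosing by filter-based scintillation counting. Compounds first run in duplicate at 25 uM, actives then in concentration series; loss of signal vs DMSO indicates displacement.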
# [4] = target: Voltage-gated inwardly rectifying potassium channel KCNH2 (Homo sapiens) (UniProt Q12809); experiment: NVS_IC_hKhERGCh: NovaScreen (NVS) Ion Channel Assay for human Potassium Channel ERG (KhERGCh) (AID 2283333)
# In short: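 Cell-free radioligand competition binding on hERG protein extracted from CHO cells, read by filter-based scintillation counting 0.75 h after dosing. Primary screen at 25 uM in duplicate, actives followed in concentration series. Signal loss fitted versus DMSO.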
# [5] = target: rat Opioid Receptor, Non-selective Sodium (Na+) Binding, Oprm1 (gene 25601) (UniProt P33535); experiment: NVS_GPCR_rOpiate_NonSelectiveNa: NovaScreen (NVS) G Protein-Coupled Receptor Assay for rat Opioid Receptor, Non-selective Sodium (Na+) Binding (AID 2283311)
# In short: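 Rat forebrain membranes, radioligand displacement with filter scintillation counting, 1.5 h incubation. Screened in duplicate at 25 µM; hits then run in concentration-response up to 50 µM; loss of binding fitted versus DMSO.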
# [6] = target: human Androgen Receptor (AR), AR (gene 367) (UniProt P10275); experiment: NVS_NR_hAR: NovaScreen (NVS) Nuclear Receptor Binding Assay for human Androgen Receptor (AR) (AID 2283332)
# In short: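 LnCAP cell-free extract; radioligand displacement read by scintillation counting after 20 h. Primary screen single concentration 25 uM in duplicate, actives then run as concentration series; loss-of-signal fitted relative to DMSO baseline.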
# [7] = NVS_IC_rCaDHPRCh_L: NovaScreen (NVS) Ion Channel Assay for rat Calcium Channel, Type L, Dihydropyridine Site (CaDHPRCh_L) (AID 2283320)
# In short: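 Radioligand binding to dihydropyridine site on rat cortical membranes, filter-based scintillation counting, 1 h after dosing. Screened in duplicate at 25 uM; actives rerun in concentration-response up to 50 uM. Loss of signal versus DMSO baseline.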
# [8] = target: rat Thyrotropin Releasing Hormone Receptor (TRH), Trhr (gene 25570) (UniProt Q01717); experiment: NVS_GPCR_rTRH: NovaScreen (NVS) G Protein-Coupled Receptor Assay for rat Thyrotropin Releasing Hormone Receptor (TRH) (AID 2283329);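 also: hit means lower bound tracer signal versus DMSO baseline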
# In short: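 Rat forebrain membrane prep, radioligand displacement, filter scintillation readout at 4 h. Single conc 25 uM, duplicate; actives retested as concentration series. DMSO = negative control/baseline.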
# [9] = NVS_IC_rCaBTZCHL: NovaScreen (NVS) Ion Channel Assay for Calcium Channel, Type L, Benzothiazepine Site (CaBTZCHL) (AID 2283337)
# In short: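 Radioligand displacement at the benzothiazepine site using rat cortical membranes; bound label measured by filtration and scintillation counting 1.5 h after dosing. Single-point 25 uM in duplicate, then concentration series; DMSO baseline.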
# [10] = target: Sodium channel protein type 1 subunit alpha (Rattus norvegicus) (UniProt P04774); experiment: NVS_IC_rNaCh_site2: NovaScreen (NVS) Ion Channel Assay for rat Sodium Channel, Site 2 (NaCh) (AID 2283322);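 also: hit means loss of radioligand binding signal relative to DMSO so AC50 marks displacement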
# In short: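 Membranes: rat forebrain. Format: competitive radioligand displacement, filter separation, scintillation readout, 1 h exposure. Primary screen in duplicate at 25 uM; actives retested in concentration series.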
# [11] = target: rat Glutamate, NMDA Agonist Site (GluNMDA), Grin1 (gene 24408) (UniProt P35439); experiment: NVS_LGIC_rGluNMDA_Agonist: NovaScreen (NVS) Ligand-Gated Ion Channel Assay for rat Glutamate, NMDA Agonist Site (GluNMDA) (AID 2283327)
# In short: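 Rat forebrain membranes, radioligand binding in the agonist-site protocol; 1 h after dosing; filter-based scintillation counting. Single-concentration duplicate screen at 25 uM, then concentration-response up to 50 uM for actives; gain-of-signal vs DMSO.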
# [12] = target: rat Somatostatin Receptor (SST), Sstr1 (gene 25033) (UniProt P28646); experiment: NVS_GPCR_rSST: NovaScreen (NVS) G Protein-Coupled Receptor Assay for rat Somatostatin Receptor (SST) (AID 2283314)
# In short: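 Rat forebrain membranes; radioligand displacement read by filter-based scintillation counting 1 h after dosing. Primary screen in duplicate at 25 uM. Actives (e.g., 30% inhibition) were rerun as concentration-response to 50 uM max and fitted against DMSO.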
# NCBI gene 24521 = experiment: NVS_IC_rKATPCh: NovaScreen (NVS) Ion Channel Assay for rat Potassium Channel, ATP-Sensitive (KATPCh) (AID 2283319)
# In short: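 Rat cortical membranes; radioligand binding at ATP-sensitive K channel site, filter-based scintillation counting 2 h after dosing. Single-point duplicate screen at 25 uM, hits rerun in concentration-response up to 50 uM; loss of signal versus DMSO.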
# [13] = target: rat Glutamate, AMPA Site (AMPA), Gria1 (gene 50592) (UniProt P19490); experiment: NVS_LGIC_rAMPA: NovaScreen (NVS) Ligand-Gated Ion Channel Assay for rat Glutamate, AMPA Site (AMPA) (AID 2283324)
# In short: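 Rat forebrain membranes; radioligand binding read 1 h after dosing by filtration and scintillation counting. Duplicate single-point screen at 25 uM, then concentration-response to 50 uM for threshold hits (e.g. 30% inhibition); loss of signal vs DMSO.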
# [14] = target: rat Vasopressin 1 Receptor (V1), Avpr1a (gene 25107) (UniProt P30560); experiment: NVS_GPCR_rV1: NovaScreen (NVS) G Protein-Coupled Receptor Assay for rat Vasopressin 1 Receptor (V1) (AID 2283316)
# In short: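 Radioligand binding on rat liver membranes, 1.5 h incubation, filter-based scintillation counting. Single 25 uM screen in duplicate; chemicals meeting threshold (e.g. 30% inhibition) run in concentration-response up to 50 uM.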
# [15] = target: bovine Gamma-Aminobutyric Acid Type A Receptor BDZ, alpha 5 site (GABARa5), GABRA5 (gene 523515) (UniProt Q08E50); experiment: NVS_LGIC_bGABARa5: NovaScreen (NVS) Ligand-Gated Ion Channel Assay for bovine Gamma-Aminobutyric Acid Type A Receptor BDZ, alpha 5 site (GABARa5) (AID 2283323)
# In short: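 Radioligand competitive displacement binding on bovine hippocampal membranes, read 1 hr after dosing by filter-based scintillation counting. Primary screen at 25 uM in duplicate; actives (e.g. ≥30% inhibition) then run in concentration-response up to 50 uM.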
# Sequence of human Androgen Receptor (AR), AR (gene 367) (P10275 whole entry, looked up): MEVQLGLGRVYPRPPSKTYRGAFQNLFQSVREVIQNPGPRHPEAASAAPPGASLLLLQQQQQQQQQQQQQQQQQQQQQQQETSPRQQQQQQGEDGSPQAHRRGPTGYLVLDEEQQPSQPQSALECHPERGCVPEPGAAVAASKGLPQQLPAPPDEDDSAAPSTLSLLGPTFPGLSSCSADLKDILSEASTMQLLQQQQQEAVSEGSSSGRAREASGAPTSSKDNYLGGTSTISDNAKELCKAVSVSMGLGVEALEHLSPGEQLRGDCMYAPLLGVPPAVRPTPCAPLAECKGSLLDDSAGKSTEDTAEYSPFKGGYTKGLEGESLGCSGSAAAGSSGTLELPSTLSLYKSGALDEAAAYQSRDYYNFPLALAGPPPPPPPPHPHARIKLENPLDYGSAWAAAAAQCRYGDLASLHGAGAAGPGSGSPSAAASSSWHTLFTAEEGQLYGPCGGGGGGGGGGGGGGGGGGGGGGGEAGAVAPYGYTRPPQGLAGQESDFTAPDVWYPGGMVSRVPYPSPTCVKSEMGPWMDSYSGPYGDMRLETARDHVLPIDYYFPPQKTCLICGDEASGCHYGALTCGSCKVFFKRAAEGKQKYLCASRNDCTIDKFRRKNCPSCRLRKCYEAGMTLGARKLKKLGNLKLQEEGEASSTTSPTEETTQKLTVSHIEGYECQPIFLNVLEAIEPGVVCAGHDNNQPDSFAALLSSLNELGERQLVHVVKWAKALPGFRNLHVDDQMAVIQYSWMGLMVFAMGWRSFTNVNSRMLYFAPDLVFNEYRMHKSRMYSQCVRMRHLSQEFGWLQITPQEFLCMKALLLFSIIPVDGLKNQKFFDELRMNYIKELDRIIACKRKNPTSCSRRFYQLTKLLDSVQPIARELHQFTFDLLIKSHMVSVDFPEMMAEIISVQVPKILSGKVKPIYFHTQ
# Sequence of rat Neonicotinoid receptor (NNR), Chrna7 (gene 25302) (Q05941 whole entry, looked up): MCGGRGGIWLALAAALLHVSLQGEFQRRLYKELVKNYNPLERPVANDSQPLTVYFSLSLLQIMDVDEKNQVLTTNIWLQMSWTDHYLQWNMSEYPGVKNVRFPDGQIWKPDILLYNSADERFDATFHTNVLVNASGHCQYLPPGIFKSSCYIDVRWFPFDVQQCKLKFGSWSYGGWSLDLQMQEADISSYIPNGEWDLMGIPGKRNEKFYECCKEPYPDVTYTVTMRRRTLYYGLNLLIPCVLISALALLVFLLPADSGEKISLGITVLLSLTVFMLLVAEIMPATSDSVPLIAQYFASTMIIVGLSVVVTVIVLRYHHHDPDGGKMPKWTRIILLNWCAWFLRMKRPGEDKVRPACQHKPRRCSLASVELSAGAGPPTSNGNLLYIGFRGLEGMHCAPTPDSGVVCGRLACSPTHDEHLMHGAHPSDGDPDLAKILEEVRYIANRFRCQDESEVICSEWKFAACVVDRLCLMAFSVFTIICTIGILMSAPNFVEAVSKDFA
# Sequence of rat Thyrotropin Releasing Hormone Receptor (TRH), Trhr (gene 25570) (Q01717 whole entry, looked up): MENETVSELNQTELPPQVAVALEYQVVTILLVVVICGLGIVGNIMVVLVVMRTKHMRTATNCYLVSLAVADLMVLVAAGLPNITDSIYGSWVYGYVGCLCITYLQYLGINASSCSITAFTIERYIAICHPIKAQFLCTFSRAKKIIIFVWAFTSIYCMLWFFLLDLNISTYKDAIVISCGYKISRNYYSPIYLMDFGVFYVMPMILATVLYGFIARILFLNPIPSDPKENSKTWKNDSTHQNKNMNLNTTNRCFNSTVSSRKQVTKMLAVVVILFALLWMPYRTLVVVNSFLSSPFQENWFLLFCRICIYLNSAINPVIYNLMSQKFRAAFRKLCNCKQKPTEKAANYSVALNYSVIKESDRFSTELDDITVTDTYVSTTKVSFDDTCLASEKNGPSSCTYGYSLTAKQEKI
# Sequence of rat Glutamate, AMPA Site (AMPA), Gria1 (gene 50592) (P19490 whole entry, looked up): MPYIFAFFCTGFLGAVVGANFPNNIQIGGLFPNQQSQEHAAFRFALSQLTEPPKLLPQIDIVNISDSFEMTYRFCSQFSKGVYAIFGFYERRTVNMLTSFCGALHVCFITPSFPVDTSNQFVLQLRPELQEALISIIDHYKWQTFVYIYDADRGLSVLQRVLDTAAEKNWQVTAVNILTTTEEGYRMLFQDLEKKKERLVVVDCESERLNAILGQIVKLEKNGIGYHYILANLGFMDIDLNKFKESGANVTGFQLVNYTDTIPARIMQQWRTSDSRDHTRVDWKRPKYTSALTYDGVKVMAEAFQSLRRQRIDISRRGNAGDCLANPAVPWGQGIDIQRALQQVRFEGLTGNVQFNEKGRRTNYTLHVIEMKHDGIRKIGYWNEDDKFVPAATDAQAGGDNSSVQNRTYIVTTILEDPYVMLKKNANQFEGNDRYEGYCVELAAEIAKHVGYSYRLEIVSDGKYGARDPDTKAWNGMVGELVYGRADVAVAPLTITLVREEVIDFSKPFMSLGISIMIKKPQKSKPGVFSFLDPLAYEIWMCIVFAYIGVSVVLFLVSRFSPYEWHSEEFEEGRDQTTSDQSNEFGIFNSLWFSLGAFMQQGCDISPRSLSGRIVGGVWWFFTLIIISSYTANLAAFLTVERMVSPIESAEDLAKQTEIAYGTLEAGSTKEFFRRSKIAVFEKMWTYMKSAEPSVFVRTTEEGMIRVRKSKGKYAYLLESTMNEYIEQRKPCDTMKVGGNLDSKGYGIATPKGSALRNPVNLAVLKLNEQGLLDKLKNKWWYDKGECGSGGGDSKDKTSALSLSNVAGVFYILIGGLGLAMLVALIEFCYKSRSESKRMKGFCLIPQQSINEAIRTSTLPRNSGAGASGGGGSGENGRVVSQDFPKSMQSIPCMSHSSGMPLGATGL
# Sequence of human Peripheral-type Benzodiazepine Receptor (PBR), TSPO (gene 706) (P30536 whole entry, looked up): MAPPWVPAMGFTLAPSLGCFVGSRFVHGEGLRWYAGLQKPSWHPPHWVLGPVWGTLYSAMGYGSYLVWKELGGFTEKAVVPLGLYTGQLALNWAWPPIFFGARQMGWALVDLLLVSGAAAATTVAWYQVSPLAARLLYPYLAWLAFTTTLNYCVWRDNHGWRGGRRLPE
# Sequence of Small conductance calcium-activated potassium channel protein 1 (Rattus norvegicus) (P70606 whole entry, looked up): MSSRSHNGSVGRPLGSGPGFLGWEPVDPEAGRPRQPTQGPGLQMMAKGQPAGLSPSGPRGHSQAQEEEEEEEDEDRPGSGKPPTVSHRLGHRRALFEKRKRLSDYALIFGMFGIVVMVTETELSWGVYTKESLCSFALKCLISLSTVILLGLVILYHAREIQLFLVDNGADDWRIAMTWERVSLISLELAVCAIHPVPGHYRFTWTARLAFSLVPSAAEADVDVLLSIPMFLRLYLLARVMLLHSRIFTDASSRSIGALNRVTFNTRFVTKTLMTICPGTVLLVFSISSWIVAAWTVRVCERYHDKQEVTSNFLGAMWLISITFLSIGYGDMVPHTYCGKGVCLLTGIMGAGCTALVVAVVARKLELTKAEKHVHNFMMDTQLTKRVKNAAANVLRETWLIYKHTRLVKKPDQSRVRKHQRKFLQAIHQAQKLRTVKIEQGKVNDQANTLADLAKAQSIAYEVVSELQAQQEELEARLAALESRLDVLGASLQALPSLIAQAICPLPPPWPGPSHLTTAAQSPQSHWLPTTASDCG
# Sequence of rat Opioid Receptor, Non-selective Sodium (Na+) Binding, Oprm1 (gene 25601) (P33535 whole entry, looked up): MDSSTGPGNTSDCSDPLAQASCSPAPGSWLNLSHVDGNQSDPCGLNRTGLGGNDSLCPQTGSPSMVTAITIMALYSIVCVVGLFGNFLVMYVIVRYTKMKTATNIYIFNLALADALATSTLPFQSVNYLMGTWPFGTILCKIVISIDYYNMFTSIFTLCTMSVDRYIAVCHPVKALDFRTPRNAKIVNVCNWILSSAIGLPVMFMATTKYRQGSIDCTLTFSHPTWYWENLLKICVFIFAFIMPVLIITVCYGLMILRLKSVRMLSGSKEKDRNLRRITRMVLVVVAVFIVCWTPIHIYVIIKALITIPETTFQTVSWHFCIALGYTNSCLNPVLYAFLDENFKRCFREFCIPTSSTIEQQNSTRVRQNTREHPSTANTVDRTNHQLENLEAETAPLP
# Sequence of bovine Gamma-Aminobutyric Acid Type A Receptor BDZ, alpha 5 site (GABARa5), GABRA5 (gene 523515) (Q08E50 whole entry, looked up): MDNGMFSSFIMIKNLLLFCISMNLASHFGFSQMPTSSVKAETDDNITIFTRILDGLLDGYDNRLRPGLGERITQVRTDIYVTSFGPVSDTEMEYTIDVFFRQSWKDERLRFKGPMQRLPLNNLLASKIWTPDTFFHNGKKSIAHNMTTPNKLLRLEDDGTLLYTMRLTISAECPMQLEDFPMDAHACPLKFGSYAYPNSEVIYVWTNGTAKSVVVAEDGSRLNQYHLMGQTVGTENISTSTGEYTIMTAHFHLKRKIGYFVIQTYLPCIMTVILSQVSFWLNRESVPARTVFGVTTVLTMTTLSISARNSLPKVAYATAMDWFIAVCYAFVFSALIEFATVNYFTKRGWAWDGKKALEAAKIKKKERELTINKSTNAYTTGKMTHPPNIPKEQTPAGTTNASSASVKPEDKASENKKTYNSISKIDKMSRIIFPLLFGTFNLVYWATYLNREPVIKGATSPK
# Sequence of rat Vasopressin 1 Receptor (V1), Avpr1a (gene 25107) (P30560 whole entry, looked up): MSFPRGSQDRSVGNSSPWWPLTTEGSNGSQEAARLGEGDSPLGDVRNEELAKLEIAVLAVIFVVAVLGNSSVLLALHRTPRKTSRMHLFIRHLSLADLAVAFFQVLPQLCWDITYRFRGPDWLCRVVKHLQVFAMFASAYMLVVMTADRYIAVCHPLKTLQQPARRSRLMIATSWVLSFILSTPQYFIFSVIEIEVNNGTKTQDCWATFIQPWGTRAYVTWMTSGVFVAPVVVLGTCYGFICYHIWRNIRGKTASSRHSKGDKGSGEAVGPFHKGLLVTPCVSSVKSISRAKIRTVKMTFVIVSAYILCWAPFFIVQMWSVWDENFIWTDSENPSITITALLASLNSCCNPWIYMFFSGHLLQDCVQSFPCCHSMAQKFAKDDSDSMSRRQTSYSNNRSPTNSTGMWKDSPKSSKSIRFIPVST
smiles,measurement,setting,value
CCCCOC(=O)[C@@H](C)Oc1ccc(Oc2ccc(C(F)(F)F)cn2)cc1,outcome,[1],inactive
C[C@]12C[C@H](O)[C@H]3[C@@H](CCC4=CC(=O)CC[C@@]43C)[C@@H]1CC[C@@H]2C(=O)CO,outcome,[2],inactive
CC(=O)[C@H]1CC[C@H]2[C@@H]3CCC4=CC(=O)CC[C@]4(C)[C@H]3CC[C@]12C,AC50,[1],1.75 µM (active) and 1.51 µM (active) and 4.64 µM (active)
same,outcome,[3],inactive
Cc1nn(C)c(Oc2ccccc2)c1C=NOCc1ccc(C(=O)OC(C)(C)C)cc1,outcome,[4],inactive
CSC(=O)c1cccc2nnsc12,outcome,[5],inactive
same,outcome,[6],inactive
CCCCOCCOCCOCc1cc2c(cc1CCC)OCO2,AC50,[1],26.9 µM (active)
O=C(c1ccc(O)cc1O)c1ccc(O)cc1O,outcome,[2],inactive
same,outcome,[7],inactive
same,outcome,[8],inactive
same,AC50,[6],1.39 µM (active)
C[C@]12CC[C@@H]3c4ccc(O)cc4C[C@@H](CCCCCCCCCS(=O)CCCC(F)(F)C(F)(F)F)[C@H]3[C@@H]1CC[C@@H]2O (stereo partly specified),outcome,[8],inactive
same,outcome,[1],inactive
same,outcome,[6],inactive
same,outcome,[3],inactive
same,AC50,[9],1.45 µM (active)
CCCCC(CC)CN1C(=O)C2C3C=CC(C3)C2C1=O (stereo unspecified),outcome,[8],inactive
same,outcome,[1],inactive
CCOC(=O)C(C)Oc1ccc(Oc2nc3ccc(Cl)cc3o2)cc1 (stereo unspecified),outcome,[7],inactive
CC(C)CCCCCCc1ccc(O)cc1,outcome,[1],inactive
CC(=O)S[C@@H]1CC2=CC(=O)CC[C@]2(C)[C@H]2CC[C@@]3(C)[C@@H](CC[C@@]34CCC(=O)O4)[C@H]12,AC50,[5],17.8 µM (active)
same,AC50,[2],17.1 µM (active)
same,AC50,[10],8.6 µM (active)
same,outcome,[11],inactive
same,outcome,[8],inactive
same,outcome,[1],inactive
OB(O)O,outcome,[10],inactive
CC(C)(C)[C@@H](O)[C@@H](Cc1ccc(Cl)cc1)n1cncn1,outcome,[12],inactive
same,outcome,[11],inactive
CCN(CC)C(=O)c1cccc(C)c1,AC50,[1],20.1 µM (active)
CN(C)C(=O)Nc1ccc(Cl)c(Cl)c1,outcome,NCBI gene 24521,inactive
same,AC50,[1],19.9 µM (active)
O=C(c1ccccc1)C1CCCCC1,outcome,[8],inactive
CCCCCOC(=O)COc1cc(N2C(=O)C3=C(CCCC3)C2=O)c(F)cc1Cl,outcome,[13],inactive
same,AC50,[1],2.72 µM (active)
N#CSCSc1nc2ccccc2s1,AC50,[14],2.34 µM (active)
Oc1ccc(C(c2ccc(O)cc2)C(Cl)(Cl)Cl)cc1,AC50,[7],6.47 µM (active)
same,outcome,[15],inactive
same,outcome,[13],inactive
same,outcome,[1],inactive
CCCN(CCC)C(=O)SCC,outcome,[1],inactive
same,outcome,[6],inactive
S=C([S-])NCCNC(=S)[S-].[Mn+2],outcome,[13],inactive
same,outcome,[11],inactive
same,outcome,[1],inactive
